Results filed as inconclusive are left out. Active and inactive are the calls of the source. Unless noted, calls follow the shape of the dose curve; as a rule, active = well fitted curve in the direction sought with a large enough effect in the repeat runs; inconclusive = weak or mixed curves; inactive = no such curve, though single readings can be large; an effect the other way counts as inactive or inconclusive.
Legend:
[1] = target: Peroxisome proliferator-activated receptor delta (Homo sapiens) (UniProt Q03181); assay: qHTS assay to identify small molecule agonists of the peroxisome proliferator-activated receptor delta (PPARd) signaling pathway (AID 743212; calls by dose curve)
Outline: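 HEK293H UAS-bla reporter cells, human PPARd system; compounds delivered in DMSO after 5 h plating, then at 37 C. Beta-lactamase FRET read, 2 h RT substrate step.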

[2] = qHTS assay to identify small molecule antagonists of the peroxisome proliferator-activated receptor delta (PPARd) signaling pathway - cell viability counter screen (AID 743213); also: nearly all actives have a fitted effect of over 50% in size; also: potency is read from the fitted curve at half-maximal effect
Outline: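 PPARd-bla HEK293H cells were treated with compounds plus agonist L165041 (300 nM final) for 17 h at 37 C. Viability was then read in the same wells by CellTiter-Glo luminescence after 30 min at room temperature.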

[3] = target: Peroxisome proliferator-activated receptor delta (Homo sapiens) (UniProt Q03181); assay: qHTS assay to identify small molecule antagonists of the peroxisome proliferator-activated receptor delta (PPARd) signaling pathway (AID 743215; active = well fitted inhibition curve with a large enough effect in the signal ratio in the repeat runs, not every such curve was filed as active; the % refers to the signal ratio;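 also: cells stimulated with agonist L165041 at 300 nM final during compound exposure; series mostly up to about 62 µM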)
Outline: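 Inhibition of L165041-driven (300 nM final) PPARd signaling is scored in HEK293H UAS-bla cells. Exposure lasts 17 h at 37 C; beta-lactamase activity is then read by FRET substrate fluorescence after 2 h at room temperature.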

[4] = target: Bile acid receptor (Homo sapiens) (UniProt Q96RI1); assay: qHTS assay to identify small molecule antagonists of the farnesoid-X-receptor (FXR) signaling pathway (AID 743217; active = well fitted inhibition curve with a large enough effect in the signal ratio in the repeat runs, not every such curve was filed as active; the % refers to the signal ratio; also: potency is read from the fitted curve at half-maximal effect)
Outline: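 Antagonist mode against 50 uM (final) chenodeoxycholic acid stimulation in FXR-bla HEK 293T cells, 16 h at 37 °C. Inhibition detected as reduced beta-lactamase activity via LiveBLAzer B/G FRET fluorescence after 2 h at room temperature.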

[5] = qHTS assay to identify small molecule agonists of the farnesoid-X-receptor (FXR) signaling pathway - cell viability counter screen (AID 743218); also: nearly all actives have a fitted effect of over 45% in size; also: potency is read from the fitted curve at half-maximal effect
Outline: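 Cytotoxicity counter-screen run in parallel, same wells: FXR-UAS-bla HEK 293T cells dosed 16 h at 37 C, viability read by CellTiter-Glo luminescence after 30 min at room temperature.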

[6] = target: Bile acid receptor (Homo sapiens) (UniProt Q96RI1); assay: qHTS assay to identify small molecule agonists of the farnesoid-X-receptor (FXR) signaling pathway (AID 743220; active = well fitted activation curve with a large enough effect in the signal ratio in the repeat runs, not every such curve was filed as active; the % refers to the signal ratio)
Outline: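 Beta-lactamase reporter under UAS control in GeneBLAzer FXR HEK 293T cells (5000/well) measured with LiveBLAzer FRET substrate after 2 h at room temperature. Compound exposure lasted 16 h at 37C.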

[7] = target: Vitamin D3 receptor (Homo sapiens) (UniProt P11473); assay: qHTS assay to identify small molecule agonists of the vitamin D receptor (VDR) signaling pathway (AID 743222; calls by dose curve)
Outline: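 Quantitative HTS agonist-mode screen: compounds in DMSO were pin-transferred onto VDR-bla cells and incubated 16 h at 37C, 5% CO2. Reporter activity was detected with LiveBLAzer B/G FRET substrate after 2 h at room temperature.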

[8] = target: Vitamin D3 receptor (Homo sapiens) (UniProt P11473); assay: qHTS assay to identify small molecule antagonists of the vitamin D receptor (VDR) signaling pathway (AID 743223; active = well fitted inhibition curve with a large enough effect in the signal ratio in the repeat runs, not every such curve was filed as active; the % refers to the signal ratio)
Outline: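 Antagonist mode: compound added to VDR-bla cells alongside agonist 1alpha,25-dihydroxyvitamin D3 (3 nM final), incubation 16 h at 37C. Read-out is LiveBLAzer FRET fluorescence, 2 h at room temperature.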

[9] = qHTS assay to identify small molecule antagonists of the farnesoid-X-receptor (FXR) signaling pathway - cell viability counter screen (AID 743221; active = well fitted cell-killing curve with a large enough effect in the repeat runs, not every such curve was filed as active; also: nearly all actives have a fitted effect of over 50% in size)
Outline: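 Cytotoxicity counter screen run in the FXR-bla reporter wells: HEK 293T cells exposed to compound with 50 uM (final) chenodeoxycholic acid for 16 h, 37 C, then viability measured by CellTiter-Glo luminescence after 30 min, room temperature.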

[10] = qHTS assay to identify small molecule agonists of the peroxisome proliferator-activated receptor delta (PPARd) signaling pathway - cell viability counter screen (AID 743211); also: nearly all actives have a fitted effect of over 55% in size; also: potency is read from the fitted curve at half-maximal effect
Outline: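 Viability was measured as CellTiter-Glo luminescence (30 min, room temperature) in the same wells as the beta-lactamase readout. GeneBLAzer PPARd UAS-bla HEK293H cells received compound after 5 h plating and were incubated 17 h at 37 C.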

Measured: Potency

Bile acid receptor (Homo sapiens), sequence (Q96RI1 whole entry, looked up): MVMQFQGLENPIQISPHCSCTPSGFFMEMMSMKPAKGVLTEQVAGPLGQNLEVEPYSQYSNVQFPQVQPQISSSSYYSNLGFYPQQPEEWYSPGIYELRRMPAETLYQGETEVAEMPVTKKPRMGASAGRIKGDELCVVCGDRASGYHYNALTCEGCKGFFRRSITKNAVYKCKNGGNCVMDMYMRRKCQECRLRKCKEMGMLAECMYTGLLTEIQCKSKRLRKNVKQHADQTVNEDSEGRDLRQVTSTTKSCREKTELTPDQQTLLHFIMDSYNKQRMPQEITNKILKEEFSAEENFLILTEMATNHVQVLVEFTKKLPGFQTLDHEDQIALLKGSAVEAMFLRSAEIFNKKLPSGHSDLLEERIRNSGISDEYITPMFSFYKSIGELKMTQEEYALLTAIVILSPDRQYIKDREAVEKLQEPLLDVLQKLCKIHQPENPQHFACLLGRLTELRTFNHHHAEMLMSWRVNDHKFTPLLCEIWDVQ
Vitamin D3 receptor (Homo sapiens), sequence (P11473 whole entry, looked up): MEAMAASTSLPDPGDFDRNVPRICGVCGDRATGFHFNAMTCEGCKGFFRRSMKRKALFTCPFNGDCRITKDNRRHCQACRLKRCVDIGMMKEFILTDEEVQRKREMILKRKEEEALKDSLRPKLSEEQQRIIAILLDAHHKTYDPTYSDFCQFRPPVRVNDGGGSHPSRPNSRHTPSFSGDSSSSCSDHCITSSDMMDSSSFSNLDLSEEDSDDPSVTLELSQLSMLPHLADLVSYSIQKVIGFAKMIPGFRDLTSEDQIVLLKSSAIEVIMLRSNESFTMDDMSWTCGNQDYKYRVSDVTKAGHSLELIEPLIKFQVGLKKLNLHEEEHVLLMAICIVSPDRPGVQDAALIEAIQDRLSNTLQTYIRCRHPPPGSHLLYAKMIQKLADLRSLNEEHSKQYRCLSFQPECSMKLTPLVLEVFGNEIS
Peroxisome proliferator-activated receptor delta (Homo sapiens), sequence (Q03181 whole entry, looked up): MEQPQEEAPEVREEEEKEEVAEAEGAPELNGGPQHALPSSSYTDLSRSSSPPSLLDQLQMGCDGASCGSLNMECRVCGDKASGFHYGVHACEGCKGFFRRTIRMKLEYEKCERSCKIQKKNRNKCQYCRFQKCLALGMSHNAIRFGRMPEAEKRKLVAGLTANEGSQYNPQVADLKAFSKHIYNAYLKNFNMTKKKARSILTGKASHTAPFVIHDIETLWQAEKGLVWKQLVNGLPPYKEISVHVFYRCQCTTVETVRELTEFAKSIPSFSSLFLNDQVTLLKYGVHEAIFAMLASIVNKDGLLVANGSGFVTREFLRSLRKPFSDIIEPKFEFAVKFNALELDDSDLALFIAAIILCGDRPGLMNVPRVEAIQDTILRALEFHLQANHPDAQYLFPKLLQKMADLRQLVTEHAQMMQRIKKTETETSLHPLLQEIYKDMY

Cc1cc(O)c(C(C)C)cc1Cl
inactive: [1] | [2] | [3] | [4] | [5] | [6] | [7] | [8]

CC(=O)CC(c1ccc([N+](=O)[O-])cc1)c1c(O)c2ccccc2oc1=O (stereo unspecified)
inactive: [1] | [2] | [3] | [5] | [9]

Cc1occc1C(=O)Nc1ccc(C(=O)N2CCC(F)(F)/C(=C\C(=O)N3CCC(N4CCCCC4)CC3)c3ccccc32)cc1
inactive: [10] | [4] | [6] | [9] | [7] | [8]

C[C@]12CCC(=O)C=C1C=C[C@@H]1[C@@H]2CC[C@@]2(C)[C@H]1CC[C@@]21CCC(=O)O1
inactive: [1] | [2] | [3] | [9]

CCOC(=O)[C@@H](C)Oc1ccc(Oc2nc3ccc(Cl)cc3o2)cc1
inactive: [10] | [2] | [6] | [9] | [8]

COc1cc2ncnc(Nc3ccc(F)c(Cl)c3)c2cc1OCCCN1CCOCC1
inactive: [6] | [7] | [8]
active: [10] 29.8 µM

CCCC1C(CC)=CC(CC)=CN1c1ccccc1 (stereo unspecified)
inactive: [1] | [2] | [3] | [4] | [5] | [6] | [9]

c1cnc2c(n1)CCCC2
inactive: [1] | [2] | [3] | [5] | [9] | [8]

CC(=O)N(c1onc(C)c1C)S(=O)(=O)c1ccc(N)cc1
inactive: [10] | [4] | [5] | [6]

CC1CC(=O)NN=C1c1ccc(NCC(C)(C)NCC(O)COc2cc(Cl)ccc2C#N)cc1 (stereo unspecified)
inactive: [10] | [4] | [5] | [6]

Cc1cc(C(=C2C=CC(=Nc3ccc(S(=O)(=O)O)cc3S(=O)(=O)O)C=C2)c2ccc(Nc3ccc(S(=O)(=O)O)cc3)cc2)ccc1N
inactive: [10] | [2] | [9] | [7] | [8]

O=C(O)c1ccccc1NCCc1ccccc1
inactive: [1] | [2] | [3] | [9] | [8]

C=CCOC(=O)/C=C\C(=O)OCC=C
inactive: [1] | [2] | [3] | [4] | [5] | [6] | [7]

C[C@@H]1C[C@H]2[C@@H]3CCC4=CC(=O)C=C[C@]4(C)[C@@]3(F)[C@@H](O)C[C@]2(C)[C@@]1(O)C(=O)CO
inactive: [1] | [2] | [3] | [9]

NC(=O)Nc1ccc(Cl)c(Cl)c1
inactive: [1] | [2] | [3] | [4] | [5] | [6] | [9] | [7] | [8]

CCCCCCCCCCCCCCCCBr
inactive: [1] | [2] | [3] | [5] | [8]

O=C(CS)OCCOC(=O)CS
inactive: [1] | [2] | [3] | [4] | [5] | [6] | [9] | [8]

Cc1cc2nc3ccc(=[N+](C)C)cc-3sc2cc1N
active: [4] 10.6 µM
inactive: [1] | [2] | [3] | [6] | [9] | [7] | [8]

C(=C\c1ccccc1)/CN1CCN(C(c2ccccc2)c2ccccc2)CC1
active: [10] 29.8 µM
inactive: [6] | [9] | [8]

CC(=O)[C@H]1CC[C@H]2[C@@H]3C=CC4=CC(=O)CC[C@@]4(C)[C@@H]3CC[C@]12C
inactive: [10] | [2] | [6] | [9]

CC(C)CCCCCOC(=O)CCCCC(=O)OCCCCCC(C)C
inactive: [1] | [2] | [3] | [5] | [7] | [8]

Cc1ccc(Nc2nccc(N(C)c3ccc4c(C)n(C)nc4c3)n2)cc1S(N)(=O)=O
inactive: [10] | [5] | [9] | [7] | [8]

Oc1cc(O)c(Cl)cc1Cl
inactive: [1] | [2] | [3] | [4] | [5] | [6] | [9] | [7] | [8]

CCOC(=N)CC(=O)OCC
inactive: [1] | [2] | [3] | [5] | [9]

O=C(O)C(Cc1cc(I)c(O)c(I)c1)c1ccccc1 (stereo unspecified)
inactive: [1] | [2] | [3] | [5] | [9]

CO[C@H]1C=CO[C@@]2(C)Oc3c(C)c(O)c4c(O)c(c5c(c4c3C2=O)=NC2(CCN(CC(C)C)CC2)N=5)NC(=O)/C(C)=C\C=C/[C@H](C)[C@H](O)[C@@H](C)[C@@H](O)[C@@H](C)[C@H](OC(C)=O)[C@@H]1C
inactive: [6]
active: [10] 24 µM

C=CC(C)=CCC=C(C)C
inactive: [10] | [2] | [7] | [8]

COC(=O)[C@@H]1CC2=CC(=O)CC[C@]2(C)[C@@]23O[C@@H]2C[C@@]2(C)[C@@H](CC[C@@]24CCC(=O)O4)[C@H]13
inactive: [1] | [2] | [3] | [5] | [9] | [8]

COc1ccc(C(=O)c2cccc(O)c2)c(OC)c1
inactive: [10] | [2] | [5] | [7] | [8]

Cc1c(C(=O)NN2CCCCC2)nn(-c2ccc(Cl)cc2Cl)c1-c1ccc(Cl)cc1
inactive: [6]
active: [10] 23.7 µM | [5] 33.5 µM

CC1(C)C(=O)N(Br)C(=O)N1Cl
inactive: [1] | [2] | [3] | [5] | [9] | [7] | [8]

Nc1ccc(S(=O)(=O)O)c(N)c1
inactive: [1] | [2] | [3] | [5] | [7] | [8]

NCC1CCCC(CN)C1 (stereo unspecified)
inactive: [1] | [2] | [3] | [4] | [5] | [6] | [9] | [7]

CC1(C)C2=CCCC(C)(C)[C@]23CC[C@H]1C3
inactive: [1] | [2] | [3] | [4] | [6] | [9] | [7] | [8]

OC/C(Br)=C(\Br)CO
inactive: [1] | [2] | [3] | [5] | [7] | [8]

CNCCCC1c2ccccc2C=Cc2ccccc21
inactive: [8]
active: [10] 10.6 µM | [2] 23.7 µM | [5] 23.7 µM

Reference: PubChem BioAssay (Tox21)
